In the supplement of paper PMC10849652:
About 7,900 targets were measured; listed, in parts, are those with a hit and a random draw of the rest. About 0.6% of all pairs of compound and target were hits.

Tests used:
Assay in all cases: log2 fold change, soluble protein after heating vs DMSO (PISA); higher = thermal stabilisation; K562 cells, 10 uM, 30 min; active = over 0.2 and 3.5 SD of the protein, either way, in both replicates (recomputed)
[1] = compound: CCn1c(C(=O)N(C2CC2)C2CC2)cc2c3c(ncn3C)c(Nc3cc(C)n(C)n3)nc21
In short: (§1)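 K562 cells at 2×10^6 cells/mL were given 10 μM compound for 30 min. Aliquots then went through 3 min of heating across 48°C-58°C, were pooled, and were extracted in PBS with 0.5% NP-40 at 4°C, and the supernatant after 21,000xg for 90 min was quantified by TMTpro 16plex LC-MS/MS with channel sums equalised. Thermal stability relative to control samples, from duplicates, is given as log2 fold change.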

Tubastatin A = compound: CN1CCc2c(c3ccccc3n2Cc2ccc(C(=O)NO)cc2)C1 [Tubastatin A]
In short: as §1

[2] = compound: CNC(=O)C1=CC=CC=C1NC2=NC(=NC=C2Cl)NC3=C(C=C(C=C3)N4CCOCC4)OC
In short: as §1

volasertib = compound: CC[C@@H]1C(=O)N(C)c2cnc(Nc3ccc(C(=O)N[C@H]4CC[C@H](N5CCN(CC6CC6)CC5)CC4)cc3OC)nc2N1C(C)C [volasertib]
In short: as §1

[3] = compound: CC[C@H](C)N1C=C(C2=C(C=C(C=C21)C3=CN=C(C=C3)N4CCNCC4)C(=O)NCC5=C(C=C(NC5=O)C)C)C
In short: as §1

epoxomicin = compound: CC[C@H](C)[C@@H](C(=O)N[C@@H]([C@@H](C)O)C(=O)N[C@@H](CC(C)C)C(=O)[C@]1(CO1)C)NC(=O)[C@H]([C@@H](C)CC)N(C)C(=O)C [epoxomicin]
In short: as §1

[4] = compound: CN(C)CC(=O)Nc1ccc2[nH]c(=O)c3ccccc3c2c1
In short: as §1

rosiglitazone = compound: CN(CCOC1=CC=C(C=C1)C[C@H]2C(=O)NC(=O)S2)C3=CC=CC=N3 (racemic) [rosiglitazone]
In short: as §1

[5] = compound: CN1C2=C(C3=C1C(=O)N(N=C3)CC4=CC(=CC=C4)N)SC(=C2)S(=O)C
In short: as §1

saracatinib = compound: CN1CCN(CCOc2cc(OC3CCOCC3)c3c(Nc4c(Cl)ccc5c4OCO5)ncnc3c2)CC1 [saracatinib]
In short: as §1

sotrastaurin = compound: CN1CCN(c2nc(C3=C(c4c[nH]c5ccccc45)C(=O)NC3=O)c3ccccc3n2)CC1 [sotrastaurin]
In short: as §1

defactinib = compound: CNC(=O)c1ccc(Nc2ncc(C(F)(F)F)c(NCc3nccnc3N(C)S(C)(=O)=O)n2)cc1 [defactinib]
In short: as §1

[6] = compound: CNc1nc(-c2ccc3c(N)n[nH]c3c2)cc(N2C[C@@H](C(=O)NC3CCCCC3)CC[C@H]2C)n1
In short: as §1

[7] = compound: COC(=O)[C@H](CCSC)NC(=O)C1=C(C=C(C=C1)NC[C@H](CS)N)C2=CC=CC=C2
In short: as §1

[8] = compound: CC[C@@H]1C(=O)N(C)c2cnc(Nc3ccc(C(=O)NC4CCN(C)CC4)cc3OC)nc2N1C1CCCC1
In short: as §1

[9] = compound: CCn1cc(-c2ccnc3[nH]c(-c4cccc(CN(C)C)c4)cc23)c(-c2ccc(NC(=O)N(C)C)cc2)n1
In short: as §1

[10] = compound: CN1CCC(CNc2ccc3ncc(-c4cccc(OC(F)(F)F)c4)n3n2)CC1
In short: as §1

alvocidib = compound: CN1CC[C@H](c2c(O)cc(O)c3c(=O)cc(-c4ccccc4Cl)oc23)[C@H](O)C1 [alvocidib]
In short: as §1

rucaparib = compound: CNCc1ccc(-c2[nH]c3cc(F)cc4c3c2CCNC4=O)cc1 [rucaparib]
In short: as §1

encorafenib = compound: COC(=O)N[C@@H](C)CNc1nccc(-c2cn(C(C)C)nc2-c2cc(Cl)cc(NS(C)(=O)=O)c2F)n1 [encorafenib]
In short: as §1

Measured: log2 fold change

EEF1D isoform 3 (UniProt P29692)
inactive: [1] -0.067 | Tubastatin A 0.147 | [2] -0.03

EIF3J isoform 2 (UniProt O75822)
inactive: volasertib 0.031 | [3] -0.079 | epoxomicin 0.025 | [1] 0.03 | [4] 0.076 | rosiglitazone -0.038 | [5] 0.133 | saracatinib 0.035 | sotrastaurin 0.075 | Tubastatin A -0.082 | [2] -0.021 | defactinib -0.085 | [6] -0.04 | [7] -0.008

EPHX2 (UniProt E5RI53)
inactive: epoxomicin -0.199 | rosiglitazone -0.248

DDX27 (UniProt Q96GQ7)
inactive: [8] -0.033 | [3] 0.1 | epoxomicin -0.184 | [1] -0.084 | [9] 0.116 | [4] -0.009 | [5] 0.162 | [10] 0.241 | saracatinib -0.104 | sotrastaurin -0.088 | alvocidib 0.209 | Tubastatin A 0.09 | [2] -0.035 | defactinib 0.651 | rucaparib 0.255 | [6] -0.017 | encorafenib 0.124 | [7] 0.057

DOP1A (UniProt Q5JWR5)
inactive: epoxomicin 0.069 | [1] -0.067 | [4] 0.121 | rosiglitazone -0.026 | [2] -0.052 | defactinib 0.164 | [7] -0.083

DNM2 isoform 4 (UniProt P50570)
inactive: [8] 0.026 | [3] -0.125 | epoxomicin 0.241 | [1] 0.017 | [9] -0.01 | rosiglitazone 0.038 | [5] 0.027 | [10] -0.252 | saracatinib -0.126 | sotrastaurin -0.024 | alvocidib -0.072 | [2] -0.088 | rucaparib -0.268 | [6] -0.235 | encorafenib 0.107

FAM160A2 isoform 2 (UniProt Q8N612)
inactive: [8] -0.074 | [3] -0.048 | epoxomicin -0.177 | [9] 0.06 | [4] 0.052 | rosiglitazone -0.046 | [5] 0.287 | [10] -0.258 | saracatinib -0.066 | alvocidib -0.016 | Tubastatin A -0.17 | defactinib -0.002 | rucaparib -0.085 | [6] -0.064 | encorafenib -0.168 | [7] 0.128

DHPS (UniProt M0R1T2)
inactive: rosiglitazone -0.057 | sotrastaurin -0.06

DNAH10 (UniProt Q8IVF4)
UniProt Q8IVF4, sequence (Q8IVF4 whole entry, looked up): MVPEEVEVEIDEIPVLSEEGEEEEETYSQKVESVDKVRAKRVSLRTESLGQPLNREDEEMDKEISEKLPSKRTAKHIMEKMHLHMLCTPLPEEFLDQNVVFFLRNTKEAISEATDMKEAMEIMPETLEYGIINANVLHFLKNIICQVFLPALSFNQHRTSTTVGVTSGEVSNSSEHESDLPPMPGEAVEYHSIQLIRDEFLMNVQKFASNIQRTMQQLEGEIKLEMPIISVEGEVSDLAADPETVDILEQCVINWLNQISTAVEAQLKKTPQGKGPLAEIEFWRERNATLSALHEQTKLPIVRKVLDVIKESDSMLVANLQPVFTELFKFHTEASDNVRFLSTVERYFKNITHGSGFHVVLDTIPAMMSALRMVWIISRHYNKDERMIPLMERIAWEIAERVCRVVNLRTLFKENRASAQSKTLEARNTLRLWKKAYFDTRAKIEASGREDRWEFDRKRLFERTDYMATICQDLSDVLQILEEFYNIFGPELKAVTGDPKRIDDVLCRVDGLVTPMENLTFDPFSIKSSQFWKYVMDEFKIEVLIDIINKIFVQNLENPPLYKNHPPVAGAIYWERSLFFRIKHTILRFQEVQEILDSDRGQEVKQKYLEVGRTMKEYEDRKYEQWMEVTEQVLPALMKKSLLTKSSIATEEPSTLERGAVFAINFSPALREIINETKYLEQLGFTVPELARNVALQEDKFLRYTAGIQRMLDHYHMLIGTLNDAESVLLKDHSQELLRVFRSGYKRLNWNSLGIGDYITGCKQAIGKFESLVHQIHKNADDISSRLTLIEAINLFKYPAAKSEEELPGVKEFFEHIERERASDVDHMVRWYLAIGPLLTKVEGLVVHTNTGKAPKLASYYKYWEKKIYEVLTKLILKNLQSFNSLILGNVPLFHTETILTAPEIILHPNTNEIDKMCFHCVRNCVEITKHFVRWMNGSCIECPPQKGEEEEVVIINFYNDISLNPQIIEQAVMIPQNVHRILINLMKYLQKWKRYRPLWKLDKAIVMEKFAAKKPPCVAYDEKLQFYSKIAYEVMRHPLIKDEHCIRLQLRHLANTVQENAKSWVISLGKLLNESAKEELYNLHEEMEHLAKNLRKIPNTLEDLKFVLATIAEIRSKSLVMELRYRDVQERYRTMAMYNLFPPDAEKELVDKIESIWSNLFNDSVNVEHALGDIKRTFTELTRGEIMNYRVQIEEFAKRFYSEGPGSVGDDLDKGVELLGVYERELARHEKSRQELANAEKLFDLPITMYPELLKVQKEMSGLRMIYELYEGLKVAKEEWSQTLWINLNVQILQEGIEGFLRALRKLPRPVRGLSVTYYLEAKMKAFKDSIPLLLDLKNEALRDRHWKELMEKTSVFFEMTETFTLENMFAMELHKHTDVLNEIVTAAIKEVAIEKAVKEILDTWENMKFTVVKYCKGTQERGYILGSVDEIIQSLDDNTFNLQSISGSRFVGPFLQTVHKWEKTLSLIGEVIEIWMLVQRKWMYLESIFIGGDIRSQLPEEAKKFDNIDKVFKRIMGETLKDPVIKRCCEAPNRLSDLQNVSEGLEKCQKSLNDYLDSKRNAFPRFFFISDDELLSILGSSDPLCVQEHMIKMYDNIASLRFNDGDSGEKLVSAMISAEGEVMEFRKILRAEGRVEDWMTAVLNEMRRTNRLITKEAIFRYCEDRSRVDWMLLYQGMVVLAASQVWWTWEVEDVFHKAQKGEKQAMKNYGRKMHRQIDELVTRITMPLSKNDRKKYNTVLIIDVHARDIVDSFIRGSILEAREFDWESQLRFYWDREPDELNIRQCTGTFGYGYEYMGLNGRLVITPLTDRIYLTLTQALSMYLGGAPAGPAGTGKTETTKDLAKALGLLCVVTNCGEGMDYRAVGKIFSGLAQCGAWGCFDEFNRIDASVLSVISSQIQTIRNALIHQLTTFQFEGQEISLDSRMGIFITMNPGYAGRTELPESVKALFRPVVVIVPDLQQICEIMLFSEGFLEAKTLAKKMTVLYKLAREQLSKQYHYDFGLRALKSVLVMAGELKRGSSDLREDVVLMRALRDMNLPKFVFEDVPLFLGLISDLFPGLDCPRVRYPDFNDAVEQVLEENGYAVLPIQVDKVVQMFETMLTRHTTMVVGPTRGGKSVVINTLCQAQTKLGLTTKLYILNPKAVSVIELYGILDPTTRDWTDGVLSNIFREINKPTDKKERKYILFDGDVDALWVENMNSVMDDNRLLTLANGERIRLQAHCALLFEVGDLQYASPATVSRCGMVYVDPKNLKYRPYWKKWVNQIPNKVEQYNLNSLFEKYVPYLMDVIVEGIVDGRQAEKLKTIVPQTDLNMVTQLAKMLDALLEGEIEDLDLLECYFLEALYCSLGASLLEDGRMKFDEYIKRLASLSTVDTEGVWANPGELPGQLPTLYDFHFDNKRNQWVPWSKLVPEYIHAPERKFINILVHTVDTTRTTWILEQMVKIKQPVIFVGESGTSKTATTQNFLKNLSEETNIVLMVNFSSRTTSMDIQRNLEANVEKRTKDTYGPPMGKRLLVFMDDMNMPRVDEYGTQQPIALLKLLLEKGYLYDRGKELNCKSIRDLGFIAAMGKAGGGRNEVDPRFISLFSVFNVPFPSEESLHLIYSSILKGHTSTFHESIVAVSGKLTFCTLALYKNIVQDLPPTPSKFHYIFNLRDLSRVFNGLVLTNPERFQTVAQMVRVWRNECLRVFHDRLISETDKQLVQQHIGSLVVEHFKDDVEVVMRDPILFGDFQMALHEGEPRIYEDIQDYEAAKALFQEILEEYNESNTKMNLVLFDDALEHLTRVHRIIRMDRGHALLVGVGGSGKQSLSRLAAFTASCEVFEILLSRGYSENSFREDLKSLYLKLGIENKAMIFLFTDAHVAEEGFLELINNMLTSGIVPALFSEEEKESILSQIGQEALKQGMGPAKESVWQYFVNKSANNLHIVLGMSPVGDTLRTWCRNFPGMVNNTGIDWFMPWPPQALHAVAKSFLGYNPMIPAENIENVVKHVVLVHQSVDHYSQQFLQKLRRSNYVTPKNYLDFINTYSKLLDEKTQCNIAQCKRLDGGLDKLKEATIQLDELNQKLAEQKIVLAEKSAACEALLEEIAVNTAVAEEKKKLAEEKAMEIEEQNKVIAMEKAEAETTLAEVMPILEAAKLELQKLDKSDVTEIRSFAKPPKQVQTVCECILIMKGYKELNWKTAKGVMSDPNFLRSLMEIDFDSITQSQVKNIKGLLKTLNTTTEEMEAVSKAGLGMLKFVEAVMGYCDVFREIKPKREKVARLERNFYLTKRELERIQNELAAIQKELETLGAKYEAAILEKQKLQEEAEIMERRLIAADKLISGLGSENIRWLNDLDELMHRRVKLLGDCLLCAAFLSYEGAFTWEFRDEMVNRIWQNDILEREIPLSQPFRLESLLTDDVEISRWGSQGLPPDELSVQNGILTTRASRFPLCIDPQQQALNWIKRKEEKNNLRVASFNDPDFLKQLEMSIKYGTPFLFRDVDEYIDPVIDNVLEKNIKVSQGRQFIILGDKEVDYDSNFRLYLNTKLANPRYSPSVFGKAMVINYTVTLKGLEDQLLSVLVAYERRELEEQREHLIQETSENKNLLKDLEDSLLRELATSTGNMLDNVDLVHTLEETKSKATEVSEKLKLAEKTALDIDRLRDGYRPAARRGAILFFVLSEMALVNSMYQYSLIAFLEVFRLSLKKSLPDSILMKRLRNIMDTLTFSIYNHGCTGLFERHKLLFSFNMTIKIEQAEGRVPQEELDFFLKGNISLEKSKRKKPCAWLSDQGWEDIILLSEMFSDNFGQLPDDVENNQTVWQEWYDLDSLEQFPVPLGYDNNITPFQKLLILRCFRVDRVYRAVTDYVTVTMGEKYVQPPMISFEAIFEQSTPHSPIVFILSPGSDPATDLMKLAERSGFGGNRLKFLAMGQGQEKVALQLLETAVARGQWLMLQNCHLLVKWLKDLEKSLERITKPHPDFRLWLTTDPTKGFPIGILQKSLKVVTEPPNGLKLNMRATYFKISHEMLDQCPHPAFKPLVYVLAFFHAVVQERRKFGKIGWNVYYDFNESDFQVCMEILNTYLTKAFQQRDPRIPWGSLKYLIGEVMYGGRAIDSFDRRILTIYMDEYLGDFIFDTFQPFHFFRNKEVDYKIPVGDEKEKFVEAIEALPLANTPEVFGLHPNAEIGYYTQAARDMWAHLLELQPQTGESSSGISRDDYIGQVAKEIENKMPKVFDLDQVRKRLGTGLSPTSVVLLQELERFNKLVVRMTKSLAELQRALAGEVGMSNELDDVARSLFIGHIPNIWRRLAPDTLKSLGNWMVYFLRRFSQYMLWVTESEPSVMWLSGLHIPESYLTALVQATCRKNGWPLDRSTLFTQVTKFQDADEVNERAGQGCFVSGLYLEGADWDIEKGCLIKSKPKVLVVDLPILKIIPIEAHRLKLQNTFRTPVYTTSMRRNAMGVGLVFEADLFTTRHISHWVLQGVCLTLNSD
inactive: [8] 0.066 | [3] -0.146 | epoxomicin 0.072 | [1] -0.17 | [9] -0.183 | [4] -0.008 | rosiglitazone 0.031 | [5] 0 | [10] 0.006 | saracatinib -0.067 | sotrastaurin -0.06 | alvocidib 0.028 | Tubastatin A 0.191 | [2] -0.157 | defactinib 0.004 | rucaparib -0.044 | [6] 0.062 | encorafenib -0.06 | [7] -0.013

DCAF12 (UniProt Q5T6F0)
inactive: [8] -0.132 | [9] -0.141 | [10] 0.197 | sotrastaurin 0.058 | rucaparib 0.199 | encorafenib 0.112

DERPC (UniProt P0CG12)
active: [5] 0.519
inactive: [8] 0.127 | [3] -0.051 | [1] 0 | [9] 0.197 | [4] 0.053 | rosiglitazone 0.04 | [10] 0.025 | saracatinib -0.168 | [2] 0.08 | defactinib -0.153 | rucaparib -0.001 | [6] -0.071 | encorafenib -0.109 | [7] 0.063

FADS1 (UniProt F5GYH4)
inactive: [4] 0.026 | rosiglitazone 0.238 | Tubastatin A 0.123 | defactinib 0.06 | [7] 0.123

ELMO1 (UniProt Q92556)
UniProt Q92556, sequence (Q92556 whole entry, looked up): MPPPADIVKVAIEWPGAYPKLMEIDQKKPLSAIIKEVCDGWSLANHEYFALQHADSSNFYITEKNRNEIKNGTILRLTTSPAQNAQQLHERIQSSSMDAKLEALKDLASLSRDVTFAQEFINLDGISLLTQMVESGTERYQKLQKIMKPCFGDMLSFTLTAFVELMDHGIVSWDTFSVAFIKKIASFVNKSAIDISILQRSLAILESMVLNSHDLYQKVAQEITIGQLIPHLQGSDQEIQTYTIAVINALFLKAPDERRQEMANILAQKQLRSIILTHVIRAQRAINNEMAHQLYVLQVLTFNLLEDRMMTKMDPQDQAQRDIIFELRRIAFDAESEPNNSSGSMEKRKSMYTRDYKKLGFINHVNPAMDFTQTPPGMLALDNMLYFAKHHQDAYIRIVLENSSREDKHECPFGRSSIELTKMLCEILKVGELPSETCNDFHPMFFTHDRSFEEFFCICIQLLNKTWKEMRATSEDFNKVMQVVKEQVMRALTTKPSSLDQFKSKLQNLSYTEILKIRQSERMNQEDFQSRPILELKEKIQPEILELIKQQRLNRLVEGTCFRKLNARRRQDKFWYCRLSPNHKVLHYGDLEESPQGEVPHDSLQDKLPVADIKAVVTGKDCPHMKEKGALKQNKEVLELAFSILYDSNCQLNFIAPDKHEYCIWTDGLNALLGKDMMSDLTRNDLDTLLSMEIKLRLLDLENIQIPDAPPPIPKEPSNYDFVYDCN
inactive: [3] -0.089 | epoxomicin -0.109 | [1] 0.046 | [4] 0.031 | rosiglitazone 0.076 | [5] -0.078 | saracatinib 0.051 | sotrastaurin 0.046 | [2] -0.074 | defactinib -0.045 | [6] 0.041 | [7] -0.222

EHBP1 (UniProt Q8NDI1)
inactive: [8] -0.155 | [9] 0.011 | [10] 0.015 | alvocidib -0.085 | Tubastatin A 0.045 | rucaparib 0.135 | encorafenib -0.058

EID1 (UniProt Q9Y6B2)
inactive: volasertib 0.053 | [3] 0.172 | [1] 0.05 | [9] -0.104 | [10] -0.317 | sotrastaurin -0.049 | Tubastatin A 0.599 | [2] -0.111
active: epoxomicin 0.83

FAM135A (UniProt Q9P2D6)
inactive: [3] -0.068 | epoxomicin -0.088 | [1] 0.009 | [4] 0.079 | sotrastaurin -0.192 | [2] 0.004 | defactinib -0.131 | [7] 0.003

DBNL (UniProt Q9UJU6)
inactive: alvocidib -0.142

CTSS (UniProt P25774)
inactive: [8] -0.027 | [9] 0.126 | [4] -0.021 | [5] 0.051 | [10] -0.034 | sotrastaurin 0.051 | alvocidib -0.039 | Tubastatin A -0.084 | defactinib 0.074 | rucaparib 0.258 | [6] 0.134 | encorafenib -0.074 | [7] -0.012
active: saracatinib 0.478

DCP2 (UniProt Q8IU60)
inactive: volasertib -0.153 | epoxomicin -0.04 | [4] -0.069 | [5] 0.319 | saracatinib -0.053 | sotrastaurin -0.267 | alvocidib -0.047 | Tubastatin A 0.013 | defactinib 0.098 | [6] -0.153 | [7] 0.081

ENTR1 (UniProt Q96C92)
inactive: volasertib 0.167 | [1] -0.03 | [4] -0.107 | [5] 0.183 | saracatinib -0.131 | [2] -0.03 | defactinib 0.022 | [6] -0.039
active: [7] -0.486

EDRF1 (UniProt Q3B7T1)
inactive: [8] 0.046 | epoxomicin 0.009 | [1] -0.089 | [9] -0.046 | rosiglitazone 0.004 | [5] 0.006 | [10] -0.014 | saracatinib 0.104 | sotrastaurin 0.012 | alvocidib -0.006 | [2] -0.111 | rucaparib 0.098 | [6] 0.07 | encorafenib 0.058

DCAF4 (UniProt Q8WV16)
inactive: [8] 0.03 | [3] -0.075 | epoxomicin 0.041 | [9] 0.147 | [5] 0.128 | [10] -0.086 | saracatinib -0.097 | sotrastaurin 0.027 | rucaparib -0.346 | [6] 0.193 | encorafenib 0.103

EGR1 (UniProt P18146)
inactive: volasertib 0.085 | [3] 0.158 | epoxomicin 0.489 | [1] 0.113 | [9] 0.228 | [4] -0.241 | rosiglitazone 0.08 | [10] -0.56 | sotrastaurin -0.481 | alvocidib -0.604 | Tubastatin A 0.129 | [2] -0.147 | [7] 0.041
active: defactinib -0.841

DNAL1 (UniProt Q4LDG9)
inactive: epoxomicin 0.082 | [4] 0.103 | rosiglitazone -0.683 | [5] -0.256 | saracatinib -0.081 | alvocidib -0.121 | defactinib -0.14 | [6] 0.062 | [7] -0.13

EPHB4 (UniProt P54760)
inactive: volasertib -0.302 | sotrastaurin -0.057

DDX46, A0A0C4DG89
inactive: [3] -0.074 | epoxomicin 0.155

ELOVL7 (UniProt A1L3X0)
inactive: epoxomicin 0.007 | [1] -0.016 | [5] 0.047 | saracatinib -0.018 | alvocidib -0.101 | Tubastatin A -0.002 | [2] -0.112 | [6] -0.093

DDB1 isoform 2 (UniProt Q16531)
inactive: [8] 0.141 | epoxomicin -0.287 | [9] 0.235 | rosiglitazone 0.301 | [10] -0.041 | sotrastaurin 0.053 | rucaparib -0.067 | encorafenib -0.041

F2RL3 (UniProt Q96RI0)
inactive: volasertib 0.076 | [1] 0.074 | [4] 0.012 | [5] -0.002 | saracatinib 0.04 | alvocidib 0.004 | Tubastatin A 0.082 | [2] -0.051 | defactinib 0.009 | [6] 0.005 | [7] 0.008
